# Results published in PubChem BioAssay (NCATS).
# “And” between values parts separate entries of the source, which are not always exact repeats. Identical values can stand only once. Records with an inconclusive call do not appear. The source made the active and inactive calls. The call rests on the fitted dose curve; in most records, active means well fitted curve in either direction with a large enough effect (not every such curve was filed as active); inconclusive means small, poorly fitted or top-dose-only effect, or another doubt; inactive means flat fitted curve, though single readings scatter.
# Assay: NFAT Signaling Pathway (AID 444)
# Conditions: Jurkat NFAT-bla M1, carbachol, beta-lactamase ratio, 5 h; at 17.2 µM (top of the series)
# Description: NCGC Assay Overview: The nuclear factor of activated T cells (NFAT) family of transcription factors has been found primarily in most immune system cells and some other non-immune cells. NFAT plays the immunomodulatory role, primarily in T-cell activation and differentiation. NFAT target genes are also involved in the regulation of apoptosis and differentiation in non-immune cell types. The NFAT sequence was engineered to the upstream of the ?-lactamase reporter gene and transfected into Jurkat cells with co-transfection of muscarinic receptor1 [provided by Invitrogen Corp]. When an extracellular stimulus, such as carbachol, binds to the GPCR M1 receptor, it stimulates a signaling cascade that activates NFAT response element and ?-lactamase expression by phosphorylating the NFAT binding protein. This cell based ?-lactamase reporter gene assay can accurately monitor any changes occurring along the NFAT pathway, and can be used for screening small molecule inhibitor or activator upon activation by carbachol EC50 concentration. A small molecular library were screened in a titration series resulting in AC50s (can be either IC50s or EC50s).
# NCGC Assay Protocol Summary: The cells were prepared in RPMI 1640 medium containing 0.1% dialyzed FBS and 25 mM HEPES at 1.6 x 10^6cell/ml. The assay was performed in 1536-well plate format as follows: 5 ul of cell preparation 23 nl of compounds 1ul of carbachol (final concentration 1 uM) Briefly centrifuge the plates and incubate at 37 °C for 5 hours 1 ul of CCF4 dye mixture Incubate the plates at RT for 1 hour Read the plate in EnVision plate reader (Ex= 405nm, and Em1=460nm and Em2=530nm). The %Activity was determined from the ratio of 460nm/530nm. Data normalization and AC50 calculations were accomplished using GeneData software.
# On the % scale 0 is the no-effect control and ±100 the full control effect.
row,Compound,"activity change, negative = inhibition"
1,CN(C)CC/C=C1\c2ccccc2COc2ccccc21,-44.9% (active)
2,OC(CCN1CCCCC1)(c1ccccc1)C1CCCCC1 (stereo not given),-77.3% (active)
3,CCO/C([O-])=N/c1c[n+](N2CCOCC2)no1,-13.9% (inactive) and -20.6% (inactive)
4,CCCOc1ccccc1-c1nc2n[nH]nc2c(=O)[nH]1,14.8% (inactive)
5,CN(C)C(=O)Oc1cccc([N+](C)(C)C)c1,-14.6% (inactive) and 15.5% (inactive) and 0.313% (inactive)
6,CN(C)[C@@H]1C(=O)C(C(N)=O)=C(O)[C@@]2(O)C(=O)C3=C(O)c4c(O)ccc(Cl)c4[C@@H](O)[C@H]3C[C@@H]12,0.847% (inactive)
7,CCCCNc1ccc(C(=O)OCCN(C)C)cc1,-27.7% (inactive)
8,C=CCc1ccccc1OCC(O)CNC(C)C (stereo not given),5.58% (inactive)
9,Cc1ccc(S(=O)(=O)NC(=O)NN2CCCCCC2)cc1,-5.82% (inactive) and -2.02% (inactive)
10,CN(C)C(=O)Oc1ccc[n+](C)c1,4.78% (inactive)
11,NC(N)=NC(=O)Cc1c(Cl)cccc1Cl,3.14% (inactive)
12,COc1ccc(CN(CCN(C)C)c2ccccn2)cc1,-25.9% (inactive) and -22.5% (inactive)
13,Brc1c(NC2=NCCN2)ccc2nccnc12,15.8% (inactive)
14,CCn1cc(C(=O)O)c(=O)c2cc3c(cc21)OCO3,-7.01% (inactive)
15,Cc1nnc(SCC2=C(C(=O)O)N3C(=O)[C@@H](NC(=O)Cn4cnnn4)[C@H]3SC2)s1,-25% (inactive)
16,COc1ccc2c(c1OC)C(=O)O[C@@H]2[C@H]1c2c(cc3c(c2OC)OCO3)CCN1C,-10.3% (inactive)
17,Cc1ccc(Cl)c(Nc2ccccc2C(=O)O)c1Cl,-24% (inactive) and 22.1% (inactive)
18,CCCN(CCC)C(=O)C(CCC(=O)O)NC(=O)c1ccccc1 (stereo not given),-1.88% (inactive)
19,CC(C)[N+](C)(CCOC(=O)C1c2ccccc2Oc2ccccc21)C(C)C,-48.1% (active) and -94.6% (active)
20,CCn1nc(C(=O)O)c(=O)c2cc3c(cc21)OCO3,0.808% (inactive) and 1.97% (inactive)
21,NC(=O)N1c2ccccc2C=Cc2ccccc21,3.6% (inactive)
22,O=C(CCNNC(=O)c1ccncc1)NCc1ccccc1,-23.8% (inactive) and -5.87% (inactive)
23,C[C@]12CCC(=O)C=C1CC[C@@H]1[C@@H]2C(=O)C[C@@]2(C)[C@H]1CC[C@]2(O)C(=O)CO,-6.84% (inactive)

# Same assay, conditions: Jurkat NFAT-bla M1, carbachol, beta-lactamase ratio, 5 h; at 38 µM (top of the series)
row,Compound,"activity change, negative = inhibition"
1,CCO/C([O-])=N/c1c[n+](N2CCOCC2)no1,-9.67% (inactive)
2,CCCOc1ccccc1-c1nc2n[nH]nc2c(=O)[nH]1,2.4% (inactive)
3,CN(C)C(=O)Oc1cccc([N+](C)(C)C)c1,13% (inactive)
4,Cc1ccc(S(=O)(=O)NC(=O)NN2CCCCCC2)cc1,-9.25% (inactive)
5,CN(C)C(=O)Oc1ccc[n+](C)c1,12% (inactive)
6,NC(N)=NC(=O)Cc1c(Cl)cccc1Cl,2.06% (inactive)
7,COc1ccc(CN(CCN(C)C)c2ccccn2)cc1,-21.9% (inactive)
8,Brc1c(NC2=NCCN2)ccc2nccnc12,1.97% (inactive)
9,CCn1cc(C(=O)O)c(=O)c2cc3c(cc21)OCO3,7.6% (inactive)
10,CN(C)CCCN1c2ccccc2Sc2ccccc21,-83.6% (active)
11,Cc1ccc(Cl)c(Nc2ccccc2C(=O)O)c1Cl,0.114% (inactive)
12,CC(C)[N+](C)(CCOC(=O)C1c2ccccc2Oc2ccccc21)C(C)C,-63% (active)
13,CCn1nc(C(=O)O)c(=O)c2cc3c(cc21)OCO3,8.98% (inactive)
14,C[n+]1cc2c3c(ccc2c2ccc4cc5c(cc4c21)OCO5)OCO3,-48.1% (active)
15,NC(=O)N1c2ccccc2C=Cc2ccccc21,3.87% (inactive)
16,O=C(CCNNC(=O)c1ccncc1)NCc1ccccc1,4.78% (inactive)
17,CSc1ccc(C(=O)c2[nH]c(=O)[nH]c2C)cc1,-2.92% (inactive)
